According to PubChem BioAssay AID2599 (Sanford-Burnham Center for Chemical Genomics, 2010):
Out of some 330,000 compounds screened, about 5,800 (1.8%) were called active.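 Rule for the calls: active = inhibition above about 50% at the single tested dose (limit read from the data); inactive = the rest.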 The full list was thinned out, with actives kept by preference.

These compounds were tested against Sentrin-specific protease 6 (Homo sapiens) (UniProt Q9GZR1) (assay: SENP6 protease inhibitors, primary screen, biochemical, luminescence, uHTS (AID 2599;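 note: plate controls were DMSO wells with enzyme for no effect and DMSO wells lacking enzyme for full effect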)). Settings: Recombinant SENP6 catalytic domain, aminoluciferin luminescence; at 10 µM; hits give high values.
Chain of Sentrin-specific protease 6 (Homo sapiens) (Q9GZR1 628-1112 limits assumed): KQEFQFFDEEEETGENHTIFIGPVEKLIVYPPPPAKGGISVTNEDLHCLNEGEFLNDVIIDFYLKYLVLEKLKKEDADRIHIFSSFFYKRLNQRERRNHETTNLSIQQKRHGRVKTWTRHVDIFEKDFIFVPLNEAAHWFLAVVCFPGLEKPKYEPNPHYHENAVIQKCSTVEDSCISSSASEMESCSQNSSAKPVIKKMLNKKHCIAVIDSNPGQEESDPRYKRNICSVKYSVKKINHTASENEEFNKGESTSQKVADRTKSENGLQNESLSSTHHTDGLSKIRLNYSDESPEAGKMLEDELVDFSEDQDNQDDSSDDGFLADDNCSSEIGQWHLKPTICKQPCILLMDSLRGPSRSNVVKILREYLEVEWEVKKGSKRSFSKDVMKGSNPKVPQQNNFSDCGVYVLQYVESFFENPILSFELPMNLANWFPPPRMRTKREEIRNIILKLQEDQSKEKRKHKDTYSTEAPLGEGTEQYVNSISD

inhibition, inactive:
CN(C(=O)c1cc2c(=O)n3ccccc3nc2s1)C1CCCCC1 -20.3%, O=C(NCCN1CCCC(O)C1)c1cc(COc2c(F)cccc2F)on1 (centres undefined) 4.9%, COc1cccc(CNn2cn[nH]c2=S)c1OCc1ccccc1 -3.63%, CCn1cc(/C=C(\NC(=O)c2cc(OC)c(OC)c(OC)c2)C(=O)N2CCN(C)CC2)c2ccccc21 0.634%, Cn1c2ccccc2c2cc(/C=C(\NC(=O)c3ccccc3)C(=O)NCC(=O)O)ccc21 -6.28%, Cc1cc2oc3ccc(NCCC4CCCN4C)cc3c(=O)c2cc1C (centres undefined) 2.23%, COc1ccc(/C=C2\CCc3ccccc3C2=O)c(OC)c1OC -14.7%, COc1ccccc1CN(C)C(=O)c1cc2ccccc2o1 -15.1%, CC(Sc1ccccc1F)C(=O)Nc1cccc(S(=O)(=O)N2CCOCC2)c1 (centres undefined) -4.45%, Cc1ccc(C(=O)Nc2nc(N)n(-c3ccccc3)n2)cc1 -27.7%, COC1=C(N2CCOCC2)C(=O)c2ccccc2C1=O 44.9%, Cc1noc(C)c1CSCC(=O)Nc1nc2ccc(Oc3ccccc3)cc2s1 14.7%, CCn1cc(C(=O)OCC(=O)Nc2cccc(C)c2)c(=O)c2ccc(C)nc21 -16.3%, COCCNc1nnc(SCC(=O)NNC(=O)c2ccco2)s1 0.175%, CCCNC(=S)NC1CC2CCCC(C1)N2CC(C)C (centres undefined) -7.92%, CC(=O)N1CCN(C(=O)c2cccc(S(=O)(=O)Nc3ccc(C)cc3)c2)CC1 -4.46%, Cc1cc(NC(=O)OC(C)C)ccc1-c1ccc(NC(=O)OC(C)C)cc1C -24.2%, COc1ccc(S(=O)(=O)NC(C)C(=O)N2CCCCCC2)cc1 (centres undefined) -11.4%, N#Cc1cc([N+](=O)[O-])ccc1Oc1cccc(/C=N/NC(=O)c2ccc(Cl)cc2)c1 -30.8%, CC(C)=C(NC(=O)c1ccccc1)C(=O)N/N=C(\C)c1ccccc1O -21.8%, Cc1cc(C)c(C#N)c(SCC(=O)N(CC(C)C)C2CCS(=O)(=O)C2)n1 (centres undefined) -11.7%

inhibition, active:
CCOc1ccc2nc(C(=O)N3CCCC(C)C3)sc2c1 (centres undefined) 70.8%, COCCn1nnnc1C(c1cc2ccc(OC)cc2[nH]c1=O)N1CCc2ccccc2C1 (centres undefined) 72.7%, Cc1ccc2nc(-c3ccc(Br)cc3)cn2c1 89.9%, CC(=C/c1ccccc1)/C=N/NC(=O)c1cc(C)oc1C 90.1%, O=C(O)/C=C/C(=O)NNc1ccc([N+](=O)[O-])cc1 82.9%, Cc1ccc(F)c(NC(=O)CCc2ccccc2)c1 51.3%, Fc1ccc2nc(N3CCCCC3)sc2c1 89.5%, O=C(Nc1ccccc1Cl)Nc1cccc2cccnc12 58.1%
